This is a sample that favours compounds with a hit; in the whole collection about 3.6% have one here.
A549 tox: counter-screen for Nrf2 inhibitors: cytotoxicity in A549 cells; A549 ARE-Fluc cells, CellTiter-Fluor viability, 18-24 h; Potency, µM (top dose mostly 46 µM), inactives show top-dose activity change, negative = cytotoxicity, most hits filed as inhibitors; actives 0.16% (n = 390,000); AID 504648; further: on the % scale 0 is the no-effect control and ±100 the full control effect
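Cytotoxicity counterscreen: CellTiter-Fluor fluorescence was measured in A549 ARE_Fluc cells after 18-24 h of compound exposure in a concentration series. The subsequent BugLite luminescent read reports ARE-luciferase activity.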
HepG2 tox: HepG2 cytotoxicity, counter-screen for TGF-b inhibitors; AID 588856; Potency, µM (doses to about 46.1 µM), for the others: at the highest dose activity change, negative = cytotoxicity, usual class: cytotoxic; actives 0.76% (n = 410,000); HepG2 CAGA-GFP viability, ATP luminescence, 18 h
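HepG2 CAGA-GFP cells (1000/well, DMEM with 1% FBS) received compound, then TGF-beta at 500 pg/mL final, and were incubated 18 hours at 37 degrees C. Viability was read by CellTiter-Glo luminescence. Media-only wells were set as complete cell-killing and DMSO as no toxicity.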
Nrf2 block: blocks Nrf2 signaling | A549 ARE-Fluc reporter, luciferase luminescence, 18-24 h | Potency, µM (doses to about 46 µM), without a hit: at the top dose activity change, negative = inhibition, usual class: inhibitors | actives 2.1% (n = 360,000) | AID 504444; further: on the % scale 0 is the no-effect control and ±100 the full control effect; nearly all actives have a fitted effect of over 60% in size
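Concentration-response testing used A549 ARE_Fluc cells at 5000 cells/well. Following an 18-24 h compound incubation, viability was read by fluorescence (Ex 405/Em 525) and luciferase output by luminescence.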
Nrf2 ARE act: activates Nrf2 signaling. Potency, µM (series often up to 46.1 µM), without a hit: top-dose activation, hits mostly activators. actives 0.31% (n = 410,000). AREc32 ARE-luciferase reporter (MCF7-derived line), luminescence, 24 h. AID 624171; further: % of control where 0% means no effect; nearly all actives have a fitted effect of over 65% in size
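AREc32_Fluc, 1000 cells/well, OPTI-MEM + 5% FBS, o/n 37 deg C 5% CO2; 23 nL cpd by pin tool, 24 hr; Steady-Glo 30 min RT, luminescence.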
TGFb SMAD3 inh: TGF-b pathway inhibition; HepG2 CAGA-GFP TGF-b/SMAD3 reporter, GFP fluorescence, 18 h; TGF-beta stimulated, 500 pg/mL final; AID 588855; actives 1.2% (n = 410,000); Potency, µM (titrated, usually from 46.1 µM), for inactives: at the top dose activity, negative = inhibition, most hits filed as inhibitors; further: on the % scale 0 is the no-effect control and ±100 the full control effect; nearly all actives have a fitted effect of over 65% in size
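Inhibition was scored as loss of TGF-beta-induced (500 pg/mL final, 18 hours, 37 degrees C) GFP in HEPG2 cells carrying a CAGA-GFP reporter, in DMEM with 1% FBS. Well GFP was summed per cell; Activity was normalised to unstimulated and stimulated DMSO wells, then concentration-response fitting.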
Numbers without * were called inactive; u = inconclusive; x = no result shown; ! = a repeat was not active; [ ] = dose if it differs, or a comment. The call rests on the fitted dose curve; in most records, active means well fitted curve in the direction sought with a large enough effect; inconclusive means small, poorly fitted or top-dose-only effect, or another doubt; inactive means no such curve, though single readings can be large; an effect the other way counts as inactive or inconclusive. Potency means the concentration at half of the fitted maximal effect.

SMILES	A549 tox	HepG2 tox	Nrf2 block	Nrf2 ARE act	TGFb SMAD3 inh
Cc1ccc(-n2nc(C)c(C(=O)NCCCN3CCN(c4cccc(Cl)c4)CC3)c2-n2cccc2)cc1	u	-18%	16µM*	-1%	-7%
C=CCN(c1ccccc1)S(=O)(=O)c1cc(C(=O)NC2=NCCS2)ccc1Cl	5%	-2%	3%	-1%	-4%
COC(=O)c1ccc(COc2ccccc2/C=N/NS(=O)(=O)c2ccccc2)cc1	-2%	-6%	x	0%	u
Cc1cccc(CN2C(=O)c3ccccc3Sc3ccc(C(=O)NCCCN4CCOCC4)cc32)c1	-2%	11µM*!	-7%	0%	11µM*!
Cn1ncc2c(N3CCC(Cc4ccccc4)CC3)ncnc21	-11%	-35%	u	2%	-21%
Cc1cc(C)c(NS(=O)(=O)c2ccccc2)c(C)c1NS(=O)(=O)c1ccccc1	2%	4%	-2%	1%	4%
C=CCn1c(O)c(N=NC(=S)Nc2cccc(OC)c2)c2ccccc21	u	-23%	u	0%	-25%
Cc1cccc(Oc2cc(NC(=O)c3ccccc3)cc([N+](=O)[O-])c2)c1	u	-29%	13µM*	0%	u
O=C(O)CC(NS(=O)(=O)Cc1ccccc1)c1cccc([N+](=O)[O-])c1 (configuration not stated)	-6%	9%	6%	0%	0%
O=C(CNC(=O)c1ccccc1F)OCc1nc2ccccc2s1	0%	2%	u	1%	0%
COC(=O)c1cc(NC(=O)CN(c2cccc(OC)c2)S(=O)(=O)c2ccccc2)ccc1Cl	-10%	-26%	23µM*	2%	u
CC(=O)NC(c1ccccc1)c1cc([N+](=O)[O-])c2cccnc2c1O (configuration not stated)	u	3%	15µM*	-1%	u
Cc1c(Cl)sn(-c2ccc(Cl)cc2)c1=O	u	-140%	26µM*	0%	u
Cc1ccccc1OCC(=O)N/N=C/c1cc2ccccc2nc1Cl	-27%	-19%	18µM*	1%	-13%
CCOCCCNC(=O)c1[nH]c2cc(C)ccc2c1Sc1ccc(Cl)cc1	1%	-8%	4%	4%	0%
COc1ccc(CN([C@H](CO)CC(C)C)S(=O)(=O)N(Cc2ccccc2)[C@H](CO)CC(C)C)cc1	-26%	11µM*!	u	-4%	u
CC1(C)CC(NC(=O)C2CCN(S(=O)(=O)c3ccc(F)cc3)CC2)CC(C)(C)N1	3%	7%	9%	-1%	7%
COc1ccc(NC(=S)N2CCN(C/C=C/c3ccccc3)CC2)c(OC)c1	-4%	0%	u	0%	-21%
Cc1c(C)n(Cc2ccccc2)c2ccc(C(=O)OCCCN(C)C)cc12	u	18µM*	u	16%	u
COc1ccc(OC)c(NC(=O)CSc2nc3n[nH]c(C)c3c(=N)n2-c2cccc(Cl)c2C)c1	u	-15%	16µM*	5%	u
COc1ccccc1C(CCNCc1ccc(N(C)C)cc1)c1ccc(OC(C)C)cc1 (configuration not stated)	-16%	-113%	-21%	-4%	u
CCCN1CCCc2cc(CN)ccc21	0%[1.84 µM]	-44%	9.2µM*	2%	u
O=C(C1COc2cc(S(=O)(=O)Nc3ccc(Cl)cc3)ccc2O1)N1CCCC1 (configuration not stated)	-5%	-18%	26µM*	0%	u
CCOC(=O)C1CCCN(C(=O)c2ccc(S(=O)(=O)Nc3ccccc3OC)cc2)C1 (configuration not stated)	0%	-40%	10%	-1%	-25%
CCOC(=S)SCc1cn2ccc(C)cc2n1	7%	-41%	1%	28%	u
SMILES	A549 tox	HepG2 tox	Nrf2 block	Nrf2 ARE act	TGFb SMAD3 inh
COc1cc(OC)c(S(=O)(=O)Nc2ccc(C)cn2)cc1NC(C)=O	0%	10µM*	-15%	0%	-13%
Cn1c(=O)[nH]c(=O)c2c1nc(N1CCNCC1)n2Cc1ccccc1	-2%	10%	-2%	0%	14%
CC(Nc1nc(N2CCCCC2)nc2ccccc12)c1ccccc1 (configuration not stated)	u	13µM*	u	3%	u
COC(=O)C1=C(C)N(Cc2ccccc2)C(=NCCc2cccnc2)N[C@H]1c1ccccc1	-17%	-20%	10%	0%	-2%
Cc1ccc(CNC(=O)c2cnn3c(C)c(Cc4c(F)cccc4Cl)c(C)nc23)cc1	5%	-11%	x	-1%	10%
CC(=O)/C=C/c1ccc2ccccc2n1	2%	20µM*	u	u	u
CCOc1cc(CNCc2cc(OC)cc(OC)c2)ccc1OC	-8%	5%	8.2µM*	1%	u
COc1cccc2sc3ccc(C#Cc4ccc(N)cc4)cc3c(=O)c12	u	-21%	u	-1%	4%
CC(=O)Nc1ccc(S(=O)(=O)N2CCN=C2SCc2cccc(C)c2)cc1	-10%	13%	u	1%	10%
CCCCOC(=O)c1ccc(NC(=O)Cc2coc3ccc(C(C)C)cc23)cc1	13%	-39%	12%	0%	11µM*
Cc1nn(Cc2ccc(Cl)cc2)c(C)c1NC(=O)c1noc2c1CCc1ccccc1-2	u	-42%	16µM*	0%	u
Cc1cccc(-c2nc(CSCC(=O)N3CCN(c4cccc(C)c4C)CC3)c(C)o2)c1	-27%	-67%	x	2%	u
O=C(CC(=O)N/N=C/c1c(F)cccc1Cl)NCCc1ccccc1	1%	5%	-20%	6%	u
Cc1cccc(C)c1N1CCN(C(c2ccnc3ccccc23)c2nnnn2-c2ccc3c(c2)OCCO3)CC1 (configuration not stated)	x	x	x	-1%	x
Cc1nc2scc(-c3ccccc3)c2c(=O)n1N=C1C=CC(=O)C=C1	-10%	-1%	-13%	10µM*	-30%
Cc1ccc(Cc2c(-c3ccc(F)cc3)nc3c(C)cc(Br)cn23)cc1	x	-62%	x	7%	13µM*

High-throughput results (PubChem BioAssay)
